# Test results as given in PubChem BioAssay (NCATS).
# Results filed as inconclusive are left out. Where a call stands in place of a potency, no number is given. The source made the active and inactive calls. Calls come from the whole dose curve; as a rule, active = well fitted inhibition curve with a large enough effect; inconclusive = small, poorly fitted or top-dose-only effect; inactive = flat fitted curve, though single readings scatter. Where a SMILES comes first, the peptide text is derived from it. [ ]: non-standard residue; d: D form. The star is where a group is joined. Benzoyl(4-tBu) = CC(C)(C)c1ccc(C(=O)*)cc1; Lys(Et2) = CCN(CC)CCCC[C@H](N)C(=O)O
# Biological target: Glutathione peroxidase 1 (Homo sapiens) (UniProt P07203)
# Test: Primary qHTS Assay for Inhibitors of Recombinant Selenoprotein Glutathione Peroxidase 1 (GPX1) (AID 1845191); note: nearly all actives have a fitted effect of over 65% in size
# Settings: recombinant GPX1, GR-coupled NADPH fluorescence, 15 min; series mostly up to 48.8 µM
# Description: Assay Provider: Elias S.J. Arner MD PhD.
# Department of Medical Biochemistry and Biophysics
# Karolinska Institutet, Solna, Stockholm, Sweden
# Selenoprotein glutathione peroxidases (GPX), like the ubiquitously expressed GPX1 and the ferroptosis modulator GPX4, enact their antioxidant activities by reducing hydroperoxides using glutathione. […] GPX1 and GPX4 inhibitors have thus shown promise as anti-cancer agents. Existing inhibitors are often promiscuous, or modulate GPX activity only indirectly, so novel direct inhibitors identified through screening against GPX1 and GPX4 could be valuable. Here, we developed optimized glutathione reductase (GR)-coupled GPX assays for the biochemical high-throughput screen (HTS) of almost 12,000 compounds with known mechanisms of action. Initial hits were triaged using a GR counter-screen, assessed for isoform specificity using a separate GPX2 assay, and were assessed for general selenocysteine-targeting activity using a thioredoxin reductase (TXNRD1) assay. With this suite of assays, we identified novel GPX1/GPX2- and GPX4-specific inhibitors and can here present a validated pipeline for future discovery research for selenoprotein-targeting agents.
# SEQUENCE No. (e.g., 1, 2, 3, etc.); […] (e.g., Cells, Incubation, Reagent, etc.); VALUE; DESCRIPTION.
# 1; Reagent 1; 3 uL; GPx1 enzyme or no enzyme control in 1536-well, black, solid Greiner assay plate.
# 2; Compound; 25 nL; Kalypsis pin tool (Wako USA) equipped with a 1536-well pin head.
# 3; Incubation; 30 min; room temperature.
# 4; Reagent 2; 1 uL; 10 nM GPX1, 1 mM GSH, 0.5 mM CHP, 0.5 mM NADPH, 100 nM GR, 0.01% BSA substrate
# 5; Detection; Fluorescence; ViewLux microplate reader, excitation 340 nm and emission 450 nm.
# 6; Incubation; 15 min; room temperature.
# 7; Detection; Fluorescence; ViewLux microplate reader, excitation 340 nm and emission 450 nm.
# NOTES (numbers refer to Sequence numbers above)
# 1. 3 uL of 16.66 nM GPX1 and 0.016% BSA in assay buffer (50 mM Tris-HCl, 2 mM EDTA (pH 7.5), 150 mM NaCl) was added to columns 3-48 of 1536-well assay plates using a BioRAPTR Flying Reagent Dispenser (Let's Go Robotics (LGR), Carlsbad, CA). A no-enzyme control (0.01% BSA in TES assay buffer) was added to columns 1-2.
# 2. 25 nL of test compounds and DMSO controls were added to each well with a pin tool (Kalypsys).
# 3. The assay plates were incubated for 30 minutes at room temperature.
# 4. 1 uL of master mix (500 nM glutathione reductase (GR), 5 mM reduced glutathione (GSH), 2.5 mM NADPH in assay buffer) was added. 1 uL of cumene hydroperoxide (CHP) ([2.5 mM] in 50% EtOH) was then added within 5 minutes to initiate the reaction. Final concentrations were: 10 nM GPX1, 1 mM GSH, 0.5 mM CHP, 0.5 mM NADPH, 100 nM GR, 0.01% BSA.
# 5. Initial fluorescence readout (t=0) at 340/450 nm was measured using a ViewLux multimodal detector (PerkinElmer, Waltham, MA).
# 7. Endpoint fluorescence readout (t=15) at 340/450 nm was measured 15 min after room temperature incubation.
# Glutathione peroxidase 1 (Homo sapiens), sequence (P07203 whole entry, looked up): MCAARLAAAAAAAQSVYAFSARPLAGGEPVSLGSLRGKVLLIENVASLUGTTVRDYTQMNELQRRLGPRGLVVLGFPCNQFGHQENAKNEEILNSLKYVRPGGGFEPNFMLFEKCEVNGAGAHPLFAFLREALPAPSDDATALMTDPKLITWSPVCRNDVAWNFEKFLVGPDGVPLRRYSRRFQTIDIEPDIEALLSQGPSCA
row,SMILES,Potency
1,CCOC(=N)c1nc2ccc3ncnc(Nc4cc(F)c(F)cc4Cl)c3c2s1,inactive
2,Cc1nc(NC(=O)N2CCC[C@H]2C(N)=O)sc1-c1csc(C(C)(C)C)n1,inactive
3,Cc1ccc(S(=O)(=O)Nc2cc(C(F)(F)F)ccc2C(=O)Nc2nc(-c3ccccc3)cs2)cc1,inactive
4,CN(C)Cc1ccc(S(=O)(=O)n2ccc(/C=C/C(=O)NO)c2)cc1,inactive
5,Cc1ccc(NC(=O)[C@H]2CCCN(C(=O)c3c(C)cccc3F)[C@H]2c2ccc(NC3CCCC3)cc2)cc1C(F)(F)F,inactive
6,Fc1ccc(-c2csc3ncnc(NCc4ccc5c(c4)OCO5)c23)cc1,inactive
7,Cc1onc(-c2ccc(F)cc2)c1COc1ccc(C(=O)N2CCS(=O)(=O)CC2)cn1,inactive
8,CC1(N)CCN(c2cccnc2NC(=O)c2nc(-c3ncccc3C(F)(F)F)cnc2N)CC1,inactive
9,CCS(=O)(=O)c1ccc2oc(-c3ccc4ccccc4c3)nc2c1,inactive
10,CN(C)C/C=C/C(=O)Nc1ccc(C(=O)N2CCC[C@@H](Nc3ncc(Cl)c(-c4c[nH]c5ccccc45)n3)C2)cc1,inactive
11,C[C@H](NC(=O)/C(C#N)=C/c1cccc(Br)n1)c1ccccc1,inactive
12,O=C(NCc1ccccc1)[C@H](Cc1ccccc1)NC(=O)[C@H]1O[C@@H]1C(=O)NCCc1ccc(O)cc1,inactive
13,CC(=O)N1CCN(c2ccc(NC(=O)Cc3cnc(-c4ccnc(F)c4)c(C)c3)nc2)CC1,inactive
14,COc1ccc(COc2ccc(Cc3cnc(N)nc3N)cc2OC)cc1,inactive
15,COC(=O)/C=C/C(=O)OC,inactive
16,Cc1ccc(NS(=O)(=O)c2ccc3c(c2)C2C=CCC2C(c2ccc(C(=O)O)cc2)N3)cc1C (stereo not given),inactive
17,C[C@H]1O[C@H](O[C@H]2[C@H](O)[C@@H](O)[C@@H](O[C@H]3[C@H](O)[C@@H](O)C(O)O[C@@H]3CO)O[C@@H]2CO)[C@H](O)[C@@H](O)[C@@H]1N[C@H]1C=C(CO)[C@@H](O)[C@H](O)[C@H]1O (stereo not given in full),inactive
18,O=C(O)CCNc1cc(N2CCc3ccccc3CC2)nc(-c2cccnc2)n1,inactive
19,O=C(O)/C(S)=C/c1ccc(I)cc1,inactive
20,CN(C(=O)c1cn2c(-c3ccc(C(F)(F)F)cc3)cnc2cn1)c1ccc(C#N)cc1,inactive

row,SMILES,Potency
1,COCCOC(=O)N1CCN(S(=O)(=O)c2cc(F)c(Oc3ccc(Cl)cc3)c(F)c2)C(C(=O)NO)C1 (stereo not given),inactive
2,COc1ccnc2[nH]cc(C(=O)C(=O)N3CCN(C(=O)c4ccccc4)C[C@H]3C)c12,inactive
3,CC(C)C[C@H](NC(=O)[C@H](Cc1ccccc1)NC(=O)OCc1ccccc1)C(=O)C=O,inactive
4,O=C(/C=C\n1cnc(-c2cc(C(F)(F)F)cc(C(F)(F)F)c2)n1)NNc1ccccn1,inactive
5,C[C@H]1CNC(=O)c2cnn3ccc(nc23)N[C@H](C)c2cc(F)ccc2O1,inactive
6,CO[C@@H]1[C@@H](O)[C@H](O)[C@@H](n2c3c(Cl)cccc3c3c4c(c5c6cccc(Cl)c6[nH]c5c32)C(=O)NC4=O)O[C@H]1CO,inactive
7,Cn1cc(-c2ccc(-c3cncc(Cl)c3N3CCC4(CCNC4=O)CC3)cc2)cn1,inactive
8,CCC1CCCCN1C(=O)n1ncc(C(O)(c2ccccc2)c2ccccc2)n1 (stereo not given),inactive
9,COc1ccc(S(=O)(=O)N[C@@H](CNc2nc(C)nc(N3CCC(c4ccc5c(n4)NCCC5)CC3)c2C)C(=O)O)cc1,inactive
10,Cc1cc(Nc2cc(N)ncn2)c(=O)n2c1C(=O)NC21CCCCC1,inactive
11,O=C1OC2(CCC(C(=O)Nc3ccn(-c4ccccc4F)n3)CC2)c2cnccc21 (stereo not given),inactive
12,O=C(/C=C/c1ccc2ccc(C(F)(F)F)cc2n1)c1ccncc1,inactive
13,Cc1c(-c2cnccn2)ssc1=S,inactive
14,Cc1ccc(-n2c(C)cc(-c3nnc4n3CCCCC4)c2C)cc1,inactive
15,N=C(N)c1ccc2nc(-c3cc(CC(=O)N[C@@H](CC(=O)O)C(=O)O)cc(-c4cc(S(N)(=O)=O)ccc4O)c3O)[nH]c2c1,inactive
16,COC(=O)C1=C(C)NC(c2ncc(F)cc2F)=N[C@@H]1c1ccc(F)cc1Cl,inactive
17,C[C@@H]1[C@H](O)[C@@H](C)/C=C/C=C/C=C/C=C/C=C/C=C/C=C/[C@H](O[C@@H]2O[C@H](C)[C@@H](O)[C@H](N)[C@@H]2O)C[C@@H]2O[C@](O)(C[C@@H](O)C[C@@H](O)[C@H](O)CC[C@@H](O)C[C@@H](O)CC(=O)O[C@H]1C)C[C@H](O)[C@H]2C(=O)O,inactive
18,C=C1C[C@H]2C=Nc3cc(OCCCOc4cc5c(cc4OC)C(=O)N4CC(=C)C[C@H]4C=N5)c(OC)cc3C(=O)N2C1,inactive
19,CCN(CC)CCCC[C@H](NC(=O)[C@H](CC(C)C)NC(=O)[C@H](C)NC(=O)[C@H](Cc1ccccc1)NC(=O)c1ccc(C(C)(C)C)cc1)C(=O)N[C@@H](CO)C(=O)OC ({Benzoyl(4-tBu)}-FAL[Lys(Et2)]S-OMe),inactive
20,Cc1ccc(NS(=O)(=O)c2cc3c(cc2Cl)CCC(=O)N3)cc1Cl,inactive
